Sampled rows, rich in hits. Any-hit rate of the full collection: about 4.7%.
TIM10 inh – growth inhibitors of isogenic TIM10 control yeast, primary screen, counter-screen for tim10-1 yeast inhibitor project, luminescence, uHTS. S. cerevisiae TIM10 strain growth, BacTiter-Glo luminescence, 24 h. inhibition, % at 10 µM. hit rate 1.4% among 330,000. AID 463195, 2010;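 active = inhibition of 40% or more at the single tested concentration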;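 note: wild-type TIM10 isogenic control strain grown at permissive 25 °C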
PfHsp90 set2 – growth inhibition of PfHsp90-expressing yeast, primary screen, antimalarial PfHsp90 inhibitor project, S. cerevisiae, BacTiter-Glo luminescence, single point, set 2. BacTiter-Glo ATP, 48 h; yeast lacking PDR1 and PDR3 efflux regulators. inhibition, % at 9.4 µM. hit rate 0.32% among 310,000;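 active = every replicate shows inhibition above about 80%, whatever the replicate mean, limit read from the data; inconclusive = mean inhibition reaches the set limit but some replicate falls short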;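 note: 0% = DMSO neutral controls and 100% = 20 µM radicicol positive controls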
SKKanGAS inh – S. pyogenes SKKanGAS growth inhibitors in kanamycin, primary screen, streptokinase expression inhibitor project, SKKanGAS strain, BacTiter-Glo luminescence. 6 h. inhibition, % at 7.5 µM. hit rate 1.3% among 300,000;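 active = mean replicate score, as percent of positive control median, at least 50; inconclusive = mean below 50 but one replicate at or above 50; inactive = mean and every replicate below 50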;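 note: strain carries kanamycin resistance gene driven by streptokinase promoter and grows in 40 µg/ml kanamycin; loss of luminescence reflects streptokinase promoter inhibition or plain growth inhibition; 0% = median of DMSO wells and 100% = positive control at its reference dose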
tim23-1 inh – growth inhibitors of tim23-1 mutant yeast, primary screen, luminescence, uHTS; inhibition, % at 20 µM; hit rate 1.3% among 330,000; S. cerevisiae tim23-1 growth, BacTiter-Glo luminescence, 24 h;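 active = growth inhibition of the mutant yeast at or above 50%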;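 note: temperature-sensitive mutant grown at 25 °C; plate controls were DMSO-treated mutant yeast for no effect and medium wells lacking yeast for full effect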
tim10-1 inh – growth inhibitors of tim10-1 mutant yeast, primary screen, luminescence, uHTS; AID 463190, 2010; hit rate 2.2% among 330,000; S. cerevisiae tim10-1 ts strain growth, BacTiter-Glo, 24 h; inhibition, % at 20 µM;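 active = inhibition of at least 40%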;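 note: mutant grown at 25 °C; 0% = DMSO wells with yeast and 100% = wells holding no yeast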
Calb FLC – C. albicans growth inhibition with fluconazole, primary screen, CaCi-2 strain, Alamar Blue fluorescence. C. albicans CaCi-2 (fluconazole-resistant clinical isolate) + fluconazole, 48 h. growth inhibition, % (concentration not given with the values). hit rate 0.57% among 300,000;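 active = growth inhibition above about 58% in most replicates, limit read from the data, passing the limit was not always enough; inconclusive = exactly half the replicates above a set limit; inactive = most replicates below a set limit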;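 note: all wells also contain fluconazole at 8 µg/ml as a sub-toxic cotreatment; 0% = median of DMSO wells and 100% = median of geldanamycin control wells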
tim10 confirm – growth inhibitors of wild-type TIM10 yeast, confirmation, counter-screen for tim10-1 synthetic lethality project, single concentration, luminescence, S. cerevisiae. shares compounds with TIM10 inh. S. cerevisiae tim10 strain growth, BacTiter-Glo luminescence, 24 h. inhibition, % at 10 µM. hit rate 63% among 4,600;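 active = inhibition of yeast growth at or above a set limit in either of two replicates at 10 µM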;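 note: this counterscreen used the strain with wild-type TIM10; 0% = yeast with DMSO and 100% = medium wells lacking yeast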
tim23-1 conf – tim23-1 mutant yeast growth inhibitors, confirmation, luminescence, single concentration | hit rate 83% among 4,400 | shares compounds with tim23-1 inh | inhibition, % at 20 µM | S. cerevisiae tim23-1 growth, BacTiter-Glo luminescence, 24 h;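 active = inhibition above about 39% in either of two replicate wells at 20 µM, limit read from the data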;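 note: temperature-sensitive tim23-1 mutant grown at 25 °C; 0% = DMSO wells with yeast and 100% = medium wells without yeast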
Numbers without * were called inactive; ? = inconclusive; . = no result given.

SMILES	TIM10 inh	PfHsp90 set2	SKKanGAS inh	tim23-1 inh	tim10-1 inh	Calb FLC	tim10 confirm	tim23-1 conf
Cc1ccc(S(=O)(=O)Nc2ccccc2N=Cc2ccc([N+](=O)[O-])cc2[N+](=O)[O-])cc1	.	-25	.	.	.	.	.	.
CCC(C)c1ccc(NC(=O)c2cccs2)cc1 (stereo not drawn)	52*	22	4	72*	32	16	45*	73*
CCOC(=O)c1cc(-c2ccccc2C)n(CC2CC(c3ccc(OC)cc3)=NO2)n1 (stereo not drawn)	7	-2	.	34	25	.	.	.
Cc1cc(C(=O)COc2ccc(F)cc2Br)c(C)n1C1CC1	-12	-66	.	16	6	.	.	.
CCc1ccc(/C=N/n2c(COc3ccccc3)n[nH]c2=S)cc1	44*	5	29	61*	28	-10	42*	37
COc1ccc(C(=O)/C=C/C(=O)N(CC(=O)NC2CCCCC2)Cc2cccs2)c(O)c1	49*	94*	-12	62*	18	-16	47*	36*
COc1ccccc1NS(=O)(=O)c1cc(C(=O)NCC2CCCO2)ccc1C (stereo not drawn)	5	-44	-1	6	0	0	.	.
Cc1ccc(/C=C/C(=O)c2ccc([N+](=O)[O-])o2)cc1	68*	.	67*	57*	27	48	78*	-25
CN1CCc2cc3c(c4c2[C@H]1[C@H](O)c1ccccc1-4)OCO3	53*	-14	4	58*	36	95*	68*	63*
Oc1ccc(Nc2nc(-c3ccccc3O)nc3ccccc23)cc1	47*	-5	20	75*	26	21	62*	-20
CC(C)c1ccc(OCC(=O)NN2C(=O)c3ccccc3C2=O)c(Br)c1	2	-17	1	41	16	-7	.	.
COc1ccc(/C=C(\C#N)C(=O)Nc2cccc(C)n2)cc1	-15	-14	0	5	1	-6	.	.
Cc1csc(NC(=O)CCCC(=O)c2ccccc2)n1	-11	8	0	0	-3	0	.	.
CCc1[nH]nc2c1C(c1ccc(C)o1)C(C#N)=C(N)O2 (stereo not drawn)	-3	.	-3	-2	-2	9	.	.
O=C(Oc1coc(CSc2ncccn2)cc1=O)c1ccccc1[N+](=O)[O-]	59*	-3	1	62*	39	-18	52*	49*
O=C(Nc1nccs1)C1CC(=O)N(CCc2ccc(F)cc2)C1 (stereo not drawn)	1	-6	6	2	5	3	.	.
CSc1ccccc1NC(=S)NC1CCCC1	9	10	15	17	22	-33	.	.
N/C(CC1CC1(Cl)Cl)=N\OC(=O)c1ccccc1 (stereo not drawn)	52*	-6	15	80*	35	-7	66*	73*
O=C(O)c1ccc(CSC2CCCCC2)cc1	21	-3	-1	10	28	5	.	.
COc1ccc(-n2c(C)cc(C(=O)CSc3ccc(NC(C)=O)cc3)c2C)cc1	41*	-4	3	62*	30	0	31	49*
Clc1nc(-c2ccccn2)nc2scc(-c3ccccc3)c12	50*	-20	18	52*	18	3	-7	58*
COc1ccc([C@H]2CC(=O)C=C(c3ccc4ncccc4c3)C2)cc1	-2	14	.	15	4	.	.	.
O=[N+]([O-])/C=C/c1c(OCc2ccccc2)ccc2ccccc12	73*	1	70*	61*	34	9	6	47*
FC(F)(F)c1cccc(NC(=S)NNC(=S)Nc2ccc(Cl)cc2)c1	59*	.	115*	65*	-24	6	73*	10
COC(=O)Cc1ccc(NC(=S)NCCSc2ccc(Cl)cc2)cc1	44*	-12	-14	50*	35	-4	42*	43*
